About 960 (1.5%) of roughly 66,000 compounds showed an effect of 50% or more. Shown is part of a subset that was picked to be rich in strong results.
System: Trypanosoma brucei
Assay: Trypanosoma brucei 72 hour study
Type: functional, organism-based
Set-up: scale not given: in the data most compounds retested in dose-response had high values

Compound: CCN(C)c1ncnc2c1CCN(Cc1ccc(F)cc1)CC2.O=C(O)C(F)(F)F.O=C(O)C(F)(F)F
- Percent Effect (30 µM, 30.03 µM): 0%

Compound: CC(=O)N1CCOCC2(CN(Cc3ccc(C)o3)CCO2)C1.O=C(O)C(F)(F)F (centres undefined)
- Percent Effect (30 µM, 30.03 µM): 0.2271%

Compound: COCCCC1(CO)CCCN(CCc2ccccn2)C1 (centres undefined)
- Percent Effect (30 µM, 30.03 µM): -19.7%

Compound: COCCCC1(CO)CCCN(CCc2ccccc2)C1 (centres undefined)
- Percent Effect (30 µM, 30.03 µM): 60.85%

Compound: COCCC1(CO)CCCN(CCCc2ccccc2)C1 (centres undefined)
- Percent Effect (30 µM, 30.03 µM): -35.64%

Compound: COCCn1c(=O)n(C)c(=O)c2ccc(C3CCC(CN)CC3)nc21.Cl (centres undefined)
- Percent Effect (30.3 µM, […]): 8.357%

Compound: COc1cccc(CNC(Cc2cccs2)c2nc(C)c(C)s2)c1OC.Cl (centres undefined)
- Percent Effect (30.3 µM, […]): -32.09%

Compound: CCc1ccc2nc(C)cc(C(=O)NC[C@@H]3CCNC[C@H]3O)c2c1
- Percent Effect (30 µM, 30.03 µM): -34.49%

Compound: CCc1ccc2nc(C)cc(C(=O)N[C@@H]3CCCNC3)c2c1
- Percent Effect (30 µM, 30.03 µM): 86.43%

Compound: CCc1ccc2nc(C)cc(C(=O)N[C@@H]3CNC[C@H]3O)c2c1
- Percent Effect (30 µM, 30.03 µM): -69.69%

Compound: CCS(=O)(=O)N1CCCC2(COCCN(c3ccccn3)C2)C1.O=C(O)C(F)(F)F (centres undefined)
- Percent Effect (30 µM, 30.03 µM): -23.72%

Compound: Cc1nn(C)c(Cl)c1CNCc1cccnc1N1CCOCC1.Cl
- Percent Effect (30 µM, 30.03 µM): 16.35%

Compound: COC(=O)Cn1c(C)cc(=O)c2cc(F)ccc21
- Percent Effect (30.3 µM, […]): -56.52%

Compound: CC1(c2ccccc2)CCCN(Cc2cncn2C2CC2)C1 (centres undefined)
- Percent Effect (30 µM, 30.03 µM): -39.24%

Compound: CC1(c2ccccc2)CCCN(Cc2cncn2C2CCCC2)C1 (centres undefined)
- Percent Effect (30 µM, 30.03 µM): 102.5%

Compound: COCCn1cncc1CN1CCCC(C)(c2ccccc2)C1 (centres undefined)
- Percent Effect (30 µM, 30.03 µM): -43.69%

Compound: Cn1ccc(C(=O)N2CCCCC2c2cc(CCO)[nH]n2)n1 (centres undefined)
- Percent Effect (30.3 µM, […]): -16.55%

Compound: O=C(Cc1cccs1)N1C[C@H]2CN(CC3CCCO3)CC[C@H]2C1.O=C(O)C(F)(F)F (some centres undefined)
- Percent Effect (30 µM, 30.03 µM): -6.249%

Compound: COC(=O)c1cc(C(=O)N2CCOC(C)(C)C2)n(-c2ccccc2)n1
- Percent Effect (30.3 µM, […]): 6.059%

Compound: Cc1nc(C)n(CC2CCCN2CC(=O)NCCc2ccsc2)n1 (centres undefined)
- Percent Effect (30 µM, 30.03 µM): -16.47%

Compound: CN1CCN(c2ccc(S(N)(=O)=O)cc2C#N)Cc2ccccc21
- Percent Effect (30.3 µM, […]): -63.54%

Compound: CC(=O)N1CCC(n2ccc(-c3cnc(N4CCOCC4)nc3)n2)CC1
- Percent Effect (30.3 µM, […]): 26%

Compound: CC(=O)N1CCC(n2ccc(-c3cnc(NCC(C)C)nc3)n2)CC1
- Percent Effect (30.3 µM, […]): 77.59%

Compound: CC[C@H](C)Nc1ncc(-c2ccn(C3CCN(C(C)=O)CC3)n2)cn1
- Percent Effect (30.3 µM, […]): -5.339%

Compound: CC(C)n1c(=O)nc2n1C(=O)N(c1ccc(Br)cc1)C2
- Percent Effect (30 µM, 30.03 µM): -31.4%

Compound: N#Cc1cccc(CN2C[C@H](NC(=O)C3CC3)[C@H]3OCCC[C@H]32)c1.O=C(O)C(F)(F)F
- Percent Effect (30.3 µM, […]): -35.12%

Compound: CC(=O)N1CCCC2(CCC(=O)N2Cc2cccnc2)C1.O=C(O)C(F)(F)F (centres undefined)
- Percent Effect (30.3 µM, […]): 1.324%

Compound: COCCCN1Cc2cccc(NC(=O)c3cc(F)cc(F)c3)c2C1
- Percent Effect (30 µM, 30.03 µM): 34.67%

Compound: COCCCN1Cc2cccc(NC(=O)c3ccccc3Cl)c2C1
- Percent Effect (30 µM, 30.03 µM): 7.9%

Compound: COCCCN1Cc2cccc(NC(=O)c3cc(F)ccc3F)c2C1
- Percent Effect (30 µM, 30.03 µM): 52.37%

Compound: CN1CCN(C2COC3(CCN(Cc4cccs4)CC3)C2)CC1.O=C(O)C(F)(F)F.O=C(O)C(F)(F)F (centres undefined)
- Percent Effect (30.3 µM, […]): -470.3%

Compound: Cc1nc[nH]c1CN1C[C@@H]2CC[C@H](C1)N(C(=O)CCc1cccnc1)C2
- Percent Effect (30 µM, 30.03 µM): -21.46%

Compound: Cc1nc(CN2CC3(CCN(c4cnccn4)C3)CC2=O)cs1.O=C(O)C(F)(F)F (centres undefined)
- Percent Effect (30 µM, 30.03 µM): -45.32%

Compound: CC(C)(C)[S+]([O-])CCNC(=O)c1csc(NC2CC2)n1 (centres undefined)
- Percent Effect (30 µM, 30.03 µM): -59.41%

Compound: Cc1cnc(NC(=O)c2csc(NC3CCCC3)n2)s1
- Percent Effect (30 µM, 30.03 µM): -9.891%

Compound: CC(=O)Nc1nc(C(=O)N2CCCC(c3cc(C)[nH]n3)C2)cs1 (centres undefined)
- Percent Effect (30 µM, 30.03 µM): 16.48%

Compound: Cc1[nH]/c(=N\C(=O)c2csc(NC3CC3)n2)sc1C
- Percent Effect (30 µM, 30.03 µM): 66.57%

Compound: Cc1[nH]/c(=N\C(=O)c2csc(NC3CCCC3)n2)sc1C
- Percent Effect (30 µM, 30.03 µM): 95.68%

Compound: CCN(CC)C(=O)CCCNC(=O)c1csc(NC2CC2)n1
- Percent Effect (30 µM, 30.03 µM): -27.48%

Compound: O=C(O)C(F)(F)F.c1csc(CN2CCC3(CCOCC3COCC3CC3)CC2)n1 (centres undefined)
- Percent Effect (30.3 µM, […]): -46.34%

Compound: C=C(C)CN1CCC(NC(=O)Nc2ccc(F)c(C(=O)NC)c2)CC1
- Percent Effect (30.3 µM, […]): -0.7134%

Compound: CC[C@@H]1N(Cc2ccc(F)cc2)CCC[C@]12CCC(=O)N2C.O=C(O)C(F)(F)F
- Percent Effect (30.3 µM, […]): -14.8%

Compound: O=C(O)C(F)(F)F.O=C(c1ccco1)N1CCC2(CCCN(c3ncccn3)C2)C1 (centres undefined)
- Percent Effect (30.3 µM, […]): -37.47%

Compound: CC(=O)Nc1nc2c(s1)C(C)(C)Nc1ccccc1S2
- Percent Effect (30.3 µM, […]): -17.63%
